Screens deposited in PubChem BioAssay by National Center for Advancing Translational Sciences (NCATS).
POLK inh: inhibitors of human DNA polymerase kappa. Q9UBT6. purified Pol kappa, fluorescent DNA synthesis assay, 10 min. Potency, µM (highest dose often 107 µM), for the others: top-dose activity, negative = inhibition, usual class: inhibitors. 0.53% of 400,000 active; also: % is scaled to controls: 0 for no effect and ±100 for the full control effect
Target sequence (Q9UBT6 whole entry, looked up): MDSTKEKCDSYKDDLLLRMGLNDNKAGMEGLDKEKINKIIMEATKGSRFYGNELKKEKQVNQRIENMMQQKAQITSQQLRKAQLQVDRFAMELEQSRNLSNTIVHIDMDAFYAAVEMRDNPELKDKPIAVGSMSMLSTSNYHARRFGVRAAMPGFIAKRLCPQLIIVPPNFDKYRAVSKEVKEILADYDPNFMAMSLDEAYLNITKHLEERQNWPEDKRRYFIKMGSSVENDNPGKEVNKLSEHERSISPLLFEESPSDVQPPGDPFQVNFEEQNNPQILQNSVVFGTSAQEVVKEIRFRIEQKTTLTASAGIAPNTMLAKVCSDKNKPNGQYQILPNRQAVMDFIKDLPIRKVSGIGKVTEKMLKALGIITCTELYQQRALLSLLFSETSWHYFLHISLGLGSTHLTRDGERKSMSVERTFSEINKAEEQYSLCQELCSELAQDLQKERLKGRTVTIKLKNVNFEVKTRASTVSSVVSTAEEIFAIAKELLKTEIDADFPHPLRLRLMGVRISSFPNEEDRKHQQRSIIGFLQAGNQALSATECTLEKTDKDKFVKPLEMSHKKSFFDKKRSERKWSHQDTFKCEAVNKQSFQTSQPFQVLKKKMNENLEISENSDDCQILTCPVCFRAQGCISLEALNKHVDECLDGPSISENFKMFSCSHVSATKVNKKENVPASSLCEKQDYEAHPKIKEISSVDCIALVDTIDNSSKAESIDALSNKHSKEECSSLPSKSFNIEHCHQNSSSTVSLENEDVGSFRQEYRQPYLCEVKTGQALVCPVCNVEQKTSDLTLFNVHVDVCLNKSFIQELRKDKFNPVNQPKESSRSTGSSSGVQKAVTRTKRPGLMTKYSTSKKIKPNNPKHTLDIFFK
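Kinetic fluorescence screen: compound preincubated 15 min RT with 10 nM enzyme; 50 nM substrate (final) initiates; reads at 0/10 min.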
POLB inh: inhibitors of human DNA polymerase beta | P06746 | Pol beta primer extension/strand displacement, fluorescence kinetic | Potency, µM (top dose mostly 114 µM), for inactives: at the top dose activity change, negative = inhibition, most hits filed as inhibitors | 1.3% of 340,000 active | AID 485314; also: % is scaled to controls: 0 for no effect and ±100 for the full control effect
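Pol beta (10 nM) and compounds were preincubated 15 min at room temperature, then 50 nM substrate (final) started primer extension/strand displacement. Reads were taken at 0 and 10 min; concentration-response data were fitted to a four-parameter Hill equation.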
WRN helicase inh: blocks human WRN helicase | WRN helicase unwinding, fluorescent forked duplex, kinetic | Q14191 | Potency, µM (doses to about 114 µM), without a hit: at the top dose activity change, negative = inhibition, actives largely listed as inhibitors | 0.46% of 360,000 active; also: % is scaled to controls: 0 for no effect and ±100 for the full control effect; nearly all actives have a fitted effect of over 55% in size
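Fluorescence dequenching readout, ex 525 nm/em 598 nm, kinetic mode: forked duplex DNA (100 nM final) with adjacent fluorophore and quencher unwound by WRN (20 nM final) with 2 mM ATP. Compound preincubation 15 min, room temperature.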
POLI inh: inhibitors of human DNA polymerase iota. Q9UNA4. Pol iota fluorescent replication assay, 10 min. Potency, µM (highest dose often 115 µM), without a hit: top-dose activity, negative = inhibition, hits mostly inhibitors. 1% of 390,000 active. AID 588590
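Pol iota at 10 nM preincubated 15 min with compounds at room temperature; reaction started with fluorescent substrate, 50 nM final. Fluorescence read kinetically at 0 and 10 min; buffer-only wells as negative control.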
POLH inh: DNA polymerase eta (human) inhibition | 1.2% of 390,000 active | Q9Y253 | recombinant Pol eta, fluorescent DNA replication assay | Potency, µM (top dose mostly 114 µM), for the others: top-dose activity change, negative = inhibition, hits mostly inhibitors; also: % is scaled to controls: 0 for no effect and ±100 for the full control effect
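Pol eta at 10 nM preincubated with compounds 15 min at room temperature; reaction started with fluorescent substrate (50 nM final) and read kinetically at 0 and 10 min.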
Active calls of the source: *; ? = inconclusive; . = no result given; [ ] = dose if it differs, or a comment. Only some compounds are listed: those with a hit (about 2.3% of all), similar ones and a draw of the others. Calls follow the shape of the dose curve; as a rule, active = well fitted curve in the direction sought with a large enough effect; inconclusive = small, poorly fitted or top-dose-only effect, or another doubt; inactive = no such curve, though single readings can be large; an effect the other way counts as inactive or inconclusive. Potency is read from the fitted curve at half-maximal effect.

SMILES | POLK inh | POLB inh | WRN helicase inh | POLI inh | POLH inh
COC(=O)C(C)NC(=O)N1CCN(c2nnc(C)c3c(C)n(-c4ccc(Cl)cc4)nc23)CC1 (stereo unspecified) | -24% | -19% | . | 24% | .
O=C(c1ccccc1)c1ccccc1N1C(=O)C=CC1=O | -15% | 3% | 13µM* | 109% | -10%
CO[C@@H]1[C@@H](OC2OC(C)C(OC3CC(C)(O)C(OC(=O)CC(C)C)C(C)O3)C(N(C)C)C2O)[C@@H](CC=O)C[C@@H](C)C(=O)/C=C\C2O[C@H]2C[C@@H](C)OC(=O)C[C@H]1OC(C)=O (stereo partly specified) | 6%[19.4 µM] | . | . | 1% | .
Cc1cc(C(F)(F)F)n2[nH]c(=O)c(N=Nc3ccccc3)c2n1 | ? | -20% | 0%[11.6 µM] | 40µM* | 12%
CC1Cc2cc(S(=O)(=O)CCC(=O)Nc3ccc(OC(F)(F)F)cc3)ccc2N1C(=O)C1CC1 (stereo unspecified) | -2% | 16% | . | ? | -14%
CCN(CC)c1ccc(/C=C/C2=C3C=CC=CC3NC=C2)cc1 (stereo unspecified) | -20% | . | . | 1.3µM* | .
O=C(C1CCCCC1)N1CCCc2ccccc21 | -4% | 89µM* | 3% | 14% | -19%
CC(=O)c1cccc(NC(=O)COc2cc3oc(=O)c(CC(C)O)c(C)c3cc2Cl)c1 (stereo unspecified) | -39% | ? | -31%[57.1 µM] | 56µM* | ?
O=C(COc1ccccc1/C=C\c1nc(O)c([N+](=O)[O-])c(=O)[nH]1)Nc1ccccc1 | -11% | -3% | ? | ? | 28µM*
O=C(COc1ccc(Cl)cc1)NCCc1csc(-c2cccc(F)c2)n1 | -11%[60.1 µM] | -3% | . | ? | -1%
N#CN=c1snc(-c2ccccc2)n1-c1ccc(Br)cc1 | -11% | . | . | 5% | .
CN(C)S(=O)(=O)c1cccc(C(=O)OCC(=O)Nc2sccc2C(N)=O)c1 | ? | 9% | ? | ? | 20µM*
CCc1ccc(NC(=O)C(=O)NCC(c2cccnc2)N2CCN(Cc3ccccc3)CC2)cc1 (stereo unspecified) | -4% | 33% | . | -19% | -8%
O=C(O)CCCNc1cc(N2CCC3(CC2)OCCO3)c2noc3c2c1C(=O)c1ccccc1-3 | . | 11µM* | . | . | .
O=C1/C(=C\c2ccccc2)SC(=S)N1CCC(=O)N1CCCCC1CCO (stereo unspecified) | 6% | 32% | -2% | 21% | 5%
N#CC1=C2SCN(C3CCCCC3)CN2C(=O)CC1c1ccc(F)cc1 (stereo unspecified) | -16% | -16% | . | 25µM* | -19%
CC(C)(C)C(=O)Cn1ncc(Cl)c(Cl)c1=O | -20% | -2% | -3% | 12% | -4%
O=C(CSc1nc(O)cc(=O)n1-c1ccccc1)Nc1ccc2c3c(cccc13)CC2 | -17% | 35µM* | ? | ? | -29%
CC(=O)C(Sc1nc(-c2ccccc2Cl)nc2c1c(=O)n(C)c(=O)n2C)C(=O)N(C)C (stereo unspecified) | -9%[60.1 µM] | 19% | . | 7% | -14%
O=C1OCCC1N(C(=O)C1CC1)c1cccc(Cl)c1 (stereo unspecified) | -4%[60.1 µM] | . | . | . | .
COc1ccc(CNC(=O)c2cnc(C)cn2)cc1 | -7% | 28µM* | -4%[11.6 µM] | ? | 16µM*
N#Cc1ccc(NC(=O)COc2ccccc2C(=O)Nc2ccccc2)cc1 | -21% | . | . | -16% | .
Cc1ccc2nc3c(c(C(=O)O)c2c1)CCC3 | -43% | 45µM* | -10%[57.1 µM] | ? | 32µM*
COc1ccc(/C=C2/C(=O)ON=C2c2ccccc2)cc1OC | -20% | 3% | ? | ? | -1%
COc1cc(C(=O)OCC(=O)N2CCCC2=O)cc(OC)c1C | ? | . | -19% | ? | 32µM*
SMILES | POLK inh | POLB inh | WRN helicase inh | POLI inh | POLH inh
O=C(NCCCN1CCOCC1)c1cccc(S(=O)(=O)NCc2ccccc2)c1 | -16% | . | 6% | 45% | -14%
O=C(/C=C/c1ccc(Br)cc1)c1ccc(NC(=O)c2ccco2)cc1 | ? | 7.1µM* | -7% | ? | ?
CC(C)(C)c1ccc(C(=O)CC(=O)c2cc(Cl)ccc2O)cc1 | -4% | 8% | -2% | 13% | -3%
O=c1[nH]c2cc(Cl)c(O)cc2o1 | 12%[60.1 µM] | . | . | . | .
O=C(CCN1C(=O)/C(=C/c2ccccc2)SC1=S)NC1CCS(=O)(=O)C1 (stereo unspecified) | -11% | 17% | 2% | 69% | -16%
O=S(=O)(c1ccc2c(c1)CCCC2)N1CCN(c2nc(-c3ccccc3)nc3ccccc23)CC1 | -3% | . | . | 28% | .
O=C(/C=C/c1ccc(O)c(O)c1)c1ccc(O)cc1O | 21µM* | . | . | . | .
O=C(NNC(=O)c1ccc(NC(=O)c2ccccc2)cc1)c1ccc(F)cc1 | -12% | ? | -6% | ? | -15%
C(/Oc1ccccc1)=C1\Nn2c(nnc2-c2cc(-c3ccccc3)n[nH]2)S1 | -15% | . | . | 5% | .
CC(C)Sc1nnc2c3ccccc3n(C)c2n1 | -3% | . | . | 11% | .
O=C(COC(=O)c1ccc(Br)o1)NCc1ccco1 | ? | . | ? | 50µM* | 10µM*
COc1ccc(CCNc2ncnc3onc(C)c23)c(OC)c1 | -3% | -15% | . | -5% | 0%
CC(Cc1ccc(O)c(O)c1)(NN)C(=O)O (stereo unspecified) | -2%[60.1 µM] | . | . | . | .
O=C1NNC(c2ccccc2)=N/C1=C\c1ccco1 | -41% | 10µM* | -27% | ? | ?
C=C(NC(=O)C(=C)NC(=O)c1csc(C2=NC3c4csc(n4)C4NC(=O)c5csc(n5)C(C(C)(O)C(C)O)NC(=O)C5CSC(=N5)/C(=C/C)NC(=O)C(C(C)O)NC(=O)c5csc(n5)C3(CC2)NC(=O)C(C)NC(=O)C(=C)NC(=O)C(=C)NC(=O)C(C(C)C)NC2C=Cc3c(C(C)O)cc(nc3C2O)C(=O)OC4C)n1)C(N)=O (stereo unspecified) | -19% | . | ? | 22µM* | ?
C1=Cc2ccccc2/C1=C\c1cc2c3c(c1)CCCN3CCC2 | -8% | . | . | -12% | .
Cc1nc(NC(=O)CCl)sc1C(=O)N(C)C | -1% | 21% | 2% | -8% | 9%
COc1ccc(NC(=O)c2cc(-c3ccc(C)o3)nc3ccccc23)cc1OC | ? | 35µM* | -26%[57.1 µM] | ? | ?
CC(C)N1CCN(Cc2cccc(-c3ccco3)c2)CC1CCO (stereo unspecified) | -7% | 10µM* | 0% | 41% | -20%
COC(=O)C(N)Cc1ccc(O)c(O)c1 (stereo unspecified) | 89µM* | -18% | -9% | ? | 6%
Cn1nc(-c2ccccc2)nc1-c1ccccc1 | -5% | . | 8% | -8% | -7%
CCCS(=O)(=O)c1c(S(=O)(=O)CCC)c2cc(C(C)(C)C)ccn2c1C(=O)c1ccccc1 | -16% | 2% | . | 32% | 89µM*
CCOc1ccc(NC(=S)Nc2ccc3nsnc3c2)cc1 | -4% | ? | -5%[11.6 µM] | 10µM* | 22µM*
CCOc1ccc(C2=CC(c3cc(Br)ccc3F)n3ncnc3N2)cc1Cl (stereo unspecified) | -14%[60.1 µM] | ? | . | ? | -14%
